# Test results: PubChem BioAssay (NCATS)
# Inconclusive results are not listed. Entries that show only a call come without a potency. Calls of active or inactive are those of the source. Calls come from the whole dose curve; as a rule, active = well fitted curve in the direction sought with a large enough effect; inconclusive = small, poorly fitted or top-dose-only effect, or another doubt; inactive = no such curve, though single readings can be large; an effect the other way counts as inactive or inconclusive. Peptide text beside a SMILES is read from it. * marks the point of attachment. Octanoyl = CCCCCCCC(=O)*
# How the values were obtained:
# [1] = OV-KATE Cancer Cell Toxicity qHTS against the NCATS CANVASS Library (AID 1347345); note: potency is the fitted concentration of half-maximal effect
# Procedure, shortened: (§1)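 ATP content after 72 h treatment, detected by CellTiter-Glo luminescence (15min room-temperature development), reflects cell viability. Wells contained 1000 cells and received compounds at 11 concentrations.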
# [2] = UWB1.289 Cancer Cell Toxicity qHTS against the NCATS CANVASS Library (AID 1347347); note: nearly all actives have a fitted effect of over 60% in size; note: potency is the fitted concentration of half-maximal effect
# Procedure, shortened: as §1
# [3] = SW1088 Cancer Cell Toxicity qHTS against the NCATS CANVASS Library (AID 1347350); note: nearly all actives have a fitted effect of over 75% in size; note: potency is the fitted concentration of half-maximal effect
# Procedure, shortened: as §1
# [4] = UWB1.289-WTBRCA1 Cancer Cell Toxicity qHTS against the NCATS CANVASS Library (AID 1347354); note: potency is the fitted concentration of half-maximal effect
# Procedure, shortened: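 Cells were seeded at 1000 per well and allowed to settle 4 hours at 37 degrees C before pin transfer of compounds as an 11-point series. Viability was read by CellTiter-Glo luminescence after 72 hours' exposure.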
# [5] = HPAF-II 12hr Apoptosis Induction qHTS against the NCATS CANVASS Library (AID 1347358)
# Procedure, shortened: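 HPAF-II cells (500/well, DMEM + 10% FBS) were exposed to compounds for 12 hours at 37 degrees C. Caspase-3/7 activity was then read by Caspase-Glo 3/7 luminescence after 15 min at room temperature.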
# [6] = HPAF-II 18hr Apoptosis Induction qHTS against the NCATS CANVASS Library (AID 1347360)
# Procedure, shortened: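 Caspase-3/7 activation was measured with luminescent Caspase-Glo 3/7 reagent (15 min, RT) in HPAF-II cancer cells (500 cells/well). Before detection, cells had been treated for 18 h at 37 C with compounds (11 points).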
# [7] = G06 Cancer Cell Toxicity qHTS against the NCATS CANVASS Library (AID 1347368); note: nearly all actives have a fitted effect of over 60% in size; note: potency is the fitted concentration of half-maximal effect
# Procedure, shortened: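 G06 dog glioma cells seeded at 500 cells/well were exposed to compounds (11-point qHTS series) for 72 hr at 37C, 5% CO2; viability read as ATP content by CellTiterGlo luminescence.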
# [8] = qHTS for Hypoxia signaling pathway (HIF-1) antagonists against the NCATS CANVASS Library (AID 1347374); note: nearly all actives have a fitted effect of over 60% in size; note: potency is the fitted concentration of half-maximal effect
# Procedure, shortened: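 HRE-bla ME-180 cells (2,000/well, 0.5% dialyzed FBS) were pre-incubated 5 h, then given an 11-point compound series plus CoCl2 (60 uM solution as added) for 17 h at 37C. CCF4 β-lactamase read (ex 405, em 460/530 nm) after 2 h at RT.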
# [9] = qHTS for Hypoxia signaling pathway (HIF-1) agonists against the NCATS CANVASS Library (AID 1347375)
# Procedure, shortened: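 HRE-bla ME-180 cells (beta-lactamase reporter under hypoxia responsive element) in 0.5% dialyzed FBS medium, 5 h at 37C, then compound 17 h, 11-point qHTS series. CCF4-AM FRET substrate 2 h RT; 460/530 nm emission read.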
# [10] = DH5-alpha competent E. coli microbial cell viability qHTS against the NCATS CANVASS Library (AID 1347377); details: outcome: dose series up to 46.1 µM unless noted
# Procedure, shortened: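 DH5-alpha E. coli suspension (0.9 OD culture diluted to 0.2 OD) exposed to compounds in an 11-point series, overnight at 37C, 5% CO2. Viability read as ATP by BacTiter-Glo luminescence after 20 min at room temperature.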
# [11] = qHTS for Activators of p53 Stress Response Pathway screened against the NCATS CANVASS Library (AID 1347388); note: potency is the fitted concentration of half-maximal effect
# Procedure, shortened: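 p53RE-bla HCT-116 cells (4000/well) were pre-incubated for 5 h, then treated with compound (11 points) for 16 h at 37C. After 2 h with CCF4, the 460/530 nm ratio gave reporter activation; CellTiter-Glo measured viability.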
# [12] = qHTS assay for small molecule disruptors of mitochondrial membrane potential screened against the NCATS CANVASS Library (AID 1347389); note: nearly all actives have a fitted effect of over 60% in size; note: potency is the fitted concentration of half-maximal effect
# Procedure, shortened: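 HepG2 cells (2,000/well) were plated overnight at 37C, exposed to compound for 1 hr at 37C/5% CO2, then loaded with Mito-MPS dye for 30 min. Depolarization was read as a drop in red (590 nm) to green (535 nm) fluorescence ratio.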
# [13] = qHTS for inhibitors of ER calcium dysfunction: SERCaMP assay screened against the NCATS CANVASS Library (AID 1347393); note: nearly all actives have a fitted effect of over 40% in size; note: potency is the fitted concentration of half-maximal effect
# Procedure, shortened: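 SH-SY5Y GLuc-SERCaMP, 1000 cells/well, 4 h attach; cpd 16 h, 37C/5% CO2; thapsigargin (added as 6x 600 nM) 4 h; coelenterazine; luminescence. Reduced reporter release = ER Ca stabilization.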
# [14] = qHTS for inhibitors of Wild type Zika virus screened against the NCATS CANVASS Library (AID 1347396); note: potency is the fitted concentration of half-maximal effect
# Procedure, shortened: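 Vero 766 cells, 1000/well, o/n attach; cpds pin-transferred (11-pt qHTS); WT Zika added; 72 h, 37C, 5% CO2; CellTiter Glo lumi. Uninfected + vehicle = 100% inhibition.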
# [15] = Redox Reaction Profiling qHTS: Assay Interference Panel against the NCATS CANVASS Library (AID 1347401)
# Procedure, shortened: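 Compounds in 11-point series incubated with 5 uM resazurin and 200 uM DTT in 50 mM HEPES pH 7.3, 50 mM NaCl. Resorufin fluorescence (Ex 525/Em 598) read before and after 15 min in the dark.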
# [16] = OV-SAHO Cancer Cell Toxicity qHTS against the NCATS CANVASS Library (AID 1347348); note: nearly all actives have a fitted effect of over 55% in size; note: potency is the fitted concentration of half-maximal effect
# Procedure, shortened: as §1
# [17] = A2780 Cisplatin Sensitive Ovarian Cancer Cell Toxicity qHTS against the NCATS CANVASS Library (AID 1347353); note: nearly all actives have a fitted effect of over 60% in size; note: potency is the fitted concentration of half-maximal effect
# Procedure, shortened: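 A2780 cisplatin-sensitive cells (750 per well) were seeded, left 4 h at 37 °C, then pin-dosed in an 11-point series. After 72 h at 37 °C/5% CO2, viability was measured as ATPLite luminescence.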
# [18] = qHTS for H2AX Agonists against the NCATS CANVASS Library (AID 1347378)
# Procedure, shortened: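 Phospho-H2AX (S139) in CHO-K1 lysates measured by HTRF, reported as 665/615 nm emission ratio after 24 hr antibody incubation at room temperature. Cells were first treated with a compound series for 3 hr at 37C (0.76% DMSO final).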
# [19] = Secretion counterscreen for inhibitors of the SERCaMP assay screened against the NCATS CANVASS Library (AID 1347390);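 note: light from luciferase secreted into medium read as a measure of general secretion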; note: potency is the fitted concentration of half-maximal effect
# Procedure, shortened: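 Counterscreen for secretory-pathway interference: after 4 h attachment, SH-SY5Y-GLuc cells were exposed 20 hours to compounds (final 0.001 - 77 uM), then coelenterazine added and GLuc luminescence recorded; Brefeldin A served as control.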
# [20] = qHTS for activators of Nrf2/ARE signaling pathway screened against the NCATS CANVASS Library (AID 1347391); note: nearly all actives have a fitted effect of over 60% in size; note: potency is the fitted concentration of half-maximal effect
# Procedure, shortened: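 ARE-bla HepG2 beta-lactamase reporter cells, 2000 cells/well, were preincubated 5 h, then exposed to compounds (11-point series) for 16 h at 37C. CCF4 fluorescence (ex 405, em 460/530 nm) after 2 h at room temperature.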
Compound,Potency [1],Potency [2],Potency [3],Potency [4],Potency [5],Potency [6],Potency [7],Potency [8],Potency [9],outcome [10],Potency [11],Potency [12],Potency [13],Potency [14],Potency [15],Potency [16],Potency [17],Potency [18],Potency [19],Potency [20]
CC(=O)NC[C@@H]1O[C@H](CC/C=C(C)/C(C)=C/C=O)[C@H](C)C[C@H]1O,inactive,inactive,inactive,inactive,inactive,inactive,inactive,inactive,inactive,inactive,inactive,inactive,34.3 µM (active),inactive,inactive,,,,,
CO[C@@H]1C[C@@H](C[C@H]2CC[C@H](C)[C@H]([C@@H](C)C(=O)O)O2)O[C@]2(O[C@](C)([C@H]3CC[C@@](C)([C@@H]4O[C@@H]([C@H]5O[C@](C)(O)[C@H](C)C[C@@H]5C)C[C@@H]4C)O3)C[C@H]2C)[C@@H]1C,,3.34 µM (active),0.0168 µM (active),9.41 µM (active),,inactive,0.132 µM (active),2.11 µM (active),,,3.71 µM (active),18.6 µM (active),inactive,1.04 µM (active),inactive,0.0941 µM (active),0.0372 µM (active),inactive,0.484 µM (active),inactive
C=CC(C)(C)C(=O)[C@@H](C)[C@@H]1CC[C@](C)(C=C)O1,inactive,,inactive,inactive,,,inactive,inactive,inactive,inactive,inactive,inactive,inactive,inactive,,inactive,,inactive,inactive,inactive
C[C@@H](O)[C@H]1OC(=O)C=C2[C@]3(C)[C@H]4[C@H](OC(=O)[C@@]4(C)[C@@H](O)[C@H]4O[C@H]43)[C@H]3O[C@@]231,3.34 µM (active),2.65 µM (active),,,inactive,inactive,1.48 µM (active),1.49 µM (active),inactive,inactive,,inactive,inactive,,inactive,,0.833 µM (active),,3.84 µM (active),
COc1c(O)cc2oc(-c3ccccc3)cc(=O)c2c1O,inactive,,inactive,inactive,,inactive,inactive,9.41 µM (active),inactive,inactive,inactive,,34.3 µM (active),,inactive,,20.9 µM (active),inactive,inactive,13.2 µM (active)
CC1=CC[C@@]2(C[C@@H]1O)[C@@H](C(=O)O)CC[C@H]2C(C)C,inactive,inactive,inactive,inactive,inactive,,inactive,inactive,inactive,inactive,inactive,inactive,,inactive,inactive,,inactive,inactive,inactive,inactive
C=C1[C@H]2CC[C@@]3(C=CC(=O)[C@@](C)(CCC(=O)Nc4c(O)ccc(C(=O)O)c4O)C3C2)[C@H]1O (some centres not stated),inactive,inactive,inactive,inactive,,inactive,inactive,inactive,inactive,inactive,inactive,inactive,inactive,inactive,inactive,,inactive,,inactive,inactive
CN1CC[C@]2(c3cccc4c3N[C@@H]3N(C)CC[C@]43[C@@]34CCN(C)[C@@H]3Nc3ccccc34)c3ccccc3N[C@H]12,14.9 µM (active),18.8 µM (active),,,inactive,inactive,3.72 µM (active),14.9 µM (active),inactive,,inactive,inactive,inactive,inactive,inactive,,14.8 µM (active),inactive,,inactive
CCCCCCCC(=O)N[C@@H](CC(C)C)C(=O)N[C@H](C=O)CCC(=O)O (Octanoyl-Leu-Glu-aldehyde),,inactive,inactive,inactive,,inactive,inactive,inactive,inactive,inactive,inactive,inactive,inactive,inactive,inactive,inactive,inactive,,inactive,inactive
C=C(C)[C@@H]1CC[C@]2(C)CC[C@]3(C)[C@H](CC[C@@H]4[C@@]5(C)CC[C@H](O)C(C)(C)[C@@H]5CC[C@]43C)[C@@H]12,inactive,,inactive,inactive,,inactive,inactive,inactive,inactive,inactive,inactive,inactive,inactive,inactive,inactive,,inactive,,inactive,inactive
COc1cc(/C=C2/C(=O)N(c3ccc(O)cc3C(=O)O)[C@H](c3ccc(O)c(OC)c3)C2C(=O)Nc2ccc(O)cc2C(=O)O)ccc1O (some centres not stated),inactive,inactive,inactive,inactive,inactive,,inactive,8.38 µM (active),inactive,inactive,inactive,inactive,inactive,inactive,,,inactive,,inactive,inactive
CC(C)=CCC[C@@H](C)[C@@H]1CC[C@@]2(C)C[C@H]3C(C)=CC(=O)[C@@H]3/C(C=O)=C\C[C@H]12,,6.66 µM (active),2.66 µM (active),10.6 µM (active),,,16.6 µM (active),,,inactive,,,inactive,,,10.6 µM (active),3.72 µM (active),inactive,,inactive
